Assay results from PubChem BioAssay (Tox21).
Inconclusive results are not listed. Activity calls are given as the source filed them. Calls follow the shape of the dose curve; as a rule, active = well fitted activation curve with a large enough effect in the repeat runs; inconclusive = weak or mixed curves; inactive = no such curve, though single readings can be large or run the other way. Positions of bridges follow the written chain, without caps; N, C: chain ends. Non-standard residues stand in square brackets, D forms with d. Residues, ends and D or L forms follow the SMILES beside them. hArg = N=C(N)NCCCC[C@H](N)C(=O)O; Mpa = O=C(O)CCS

target: Nuclear receptor subfamily 1 group I member 2 (Rattus norvegicus) (UniProt Q9R1A7); experiment: Rat pregnane X receptor (rPXR) activation by small molecules, qHTS assay (AID 1346983); settings: rPXR luciferase reporter cells, One-Glo luminescence, 24 h; stronger effect = higher value; also: nearly all actives have a fitted effect of over 20% in size
Text: National Center for Advancing Translational Sciences [NCATS] NIH Chemical Genomics Center [NCGC] U.S. Environmental Protection Agency [EPA] National Institutes of Environmental Health Sciences [NIEHS] National Toxicology Program [NTP] Assay overview: The Pregnane X receptor (PXR), a ligand activated nuclear receptor plays a critical role in the regulation of genes involved in drug metabolism and transporters. PXR binds xenobiotics and when compounds interact with PXR produces enhanced expression of CYP3A genes. In humans PXR activation and CYP3A4 induction can be problematic due to their interactions with co-medicated drugs and decrease their efficacy or increase their own metabolism. However, there are known species-specific differences with regard to PXR activation that should be taken into account when animal PXR data are extrapolated to humans. A cell based rat PXR (rPXR) assay (developed by Puracyp, Inc., CA) was used to assess the activation of rPXR.
Assay Protocol Summary: rPXR cells were dispensed at 2,000 per well in 5uL of assay medium into white, solid-bottom 1536-well plates using a Multidrop Combi dispenser (Thermo Scientific). The assay plates were incubated at 37 C for 5hr before transferring 23 nL of test compounds dissolved in DMSO and positive control via Pintool station (Wako). The assay plates were incubated at 37 C for 24 hr. Then 5ul One-Glo assay reagent (Promega) was added to each plate by a Flying Reagent Dispenser (FRD, Aurora Discovery) and following 30 min incubation at room temperature, luciferase activity was quantified on a ViewLux plate reader (Perkin Elmer).
% is scaled to controls: 0 for no effect and ±100 for the full control effect.

Sequence of Nuclear receptor subfamily 1 group I member 2 (Rattus norvegicus) (Q9R1A7 whole entry, looked up): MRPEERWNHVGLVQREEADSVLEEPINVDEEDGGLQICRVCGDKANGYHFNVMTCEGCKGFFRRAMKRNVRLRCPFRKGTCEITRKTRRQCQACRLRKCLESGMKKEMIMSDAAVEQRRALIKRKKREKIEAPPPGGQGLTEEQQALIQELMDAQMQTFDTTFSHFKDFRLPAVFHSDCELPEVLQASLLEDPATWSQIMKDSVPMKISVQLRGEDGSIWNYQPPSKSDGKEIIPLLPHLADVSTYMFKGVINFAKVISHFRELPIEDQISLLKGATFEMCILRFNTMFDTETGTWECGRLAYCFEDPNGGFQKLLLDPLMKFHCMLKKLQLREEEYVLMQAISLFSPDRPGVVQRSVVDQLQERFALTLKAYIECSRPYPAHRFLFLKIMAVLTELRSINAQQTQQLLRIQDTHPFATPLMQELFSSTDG

Compound	max activation
C#CCN[C@@H]1CCc2ccccc21	-3.04% (inactive)
CC1(C)O[C@H]2CC(=O)OC[C@]23[C@H]2CC[C@@]4(C)[C@H](c5ccoc5)OC(=O)[C@H]5O[C@]54[C@]2(C)C(=O)C[C@@H]13	5.81% (inactive)
CC(N)CCCC(C)(C)O (stereo not given)	-1.43% (inactive)
C=CCN1C[C@H](C(=O)N(CCCN(C)C)C(=O)NCC)C[C@@H]2c3cccc4[nH]cc(c34)C[C@H]21	-1.45% (inactive)
CC(C)OC(=O)OCOP(=O)(CO[C@H](C)Cn1cnc2c(N)ncnc21)OCOC(=O)OC(C)C	-6.83% (inactive)
CC(=O)Nc1ccc(OC(=O)c2ccccc2OC(C)=O)cc1	1.26% (inactive)
Cn1c(=O)c2[nH]c(Br)nc2n(C)c1=O	-2.17% (inactive)
OC[C@H]1O[C@@H](O[C@@H]2[C@@H](CO)O[C@](O)(CO)[C@H]2O)[C@H](O)[C@@H](O)[C@H]1O	-1.58% (inactive)
CC(C)Cn1cnc2c1c(=O)n(C)c(=O)n2C	0.329% (inactive)
COc1cc2c(cc1OC)C(=O)C(CC1CCN(Cc3ccccc3)CC1)C2 (stereo not given)	-1.76% (inactive)
N#CCC(=O)NN	-4.95% (inactive)
CN(C)CC/C=C1/c2ccccc2COc2ccc(CC(=O)O)cc21	-3.17% (inactive)
CC(C)NCC(O)c1ccc2ccccc2c1 (stereo not given)	-0.315% (inactive)
O=C(O)[C@H](O)c1ccccc1	-3.01% (inactive)
NC(=O)[C@@H]1CSSCCC(=O)N[C@@H](CCCCN=C(N)N)C(=O)NCC(=O)N[C@@H](CC(=O)O)C(=O)N[C@@H](Cc2c[nH]c3ccccc23)C(=O)N2CCC[C@H]2C(=O)N1 ([Mpa][hArg]GDWPC-NH2; disulfide 1-7)	-0.95% (inactive)
Cc1ncc([N+](=O)[O-])n1CC(C)O (stereo not given)	-2.68% (inactive)
CN(C)CCCO[C@@H]1[C@H]2OC(C)(C)O[C@H]2O[C@@H]1C(O)CO (stereo not given in full)	-3.96% (inactive)
COc1ccc2c(c1)c1c3n2CCN(C)C3=NCC1	5.26% (inactive)
COc1c2occc2c(OC)c2c(=O)cc(C)oc12	-1.72% (inactive)
CCNC(=O)NCc1cccc(Cl)c1	-1.55% (inactive)

Compound	max activation
O=NN(CCCl)C(=O)NC1CCCCC1	-2.8% (inactive)
CN1CCOC(c2ccccc2)c2ccccc2C1 (stereo not given)	-1.81% (inactive)
CCC[C@@H]1C[C@@H](C(=O)N[C@@H]([C@H]2O[C@H](SC)[C@H](O)[C@@H](O)[C@H]2O)[C@@H](C)O)N(C)C1	0.287% (inactive)
N[C@@H](Cc1ccc(O)cc1)C(=O)O	3.66% (inactive)
CC(C)(C)NC[C@H](O)COc1cccc2c1CCCC2=O	0.088% (inactive)
CC(=O)O[C@@H]1CC2CCC1(C)C2(C)C (stereo not given in full)	-1.62% (inactive)
CCCC(=O)Nc1ccc(OCC(O)CNC(C)C)c(C(C)=O)c1 (stereo not given)	-1.06% (inactive)
c1ccc2c(CC3=NCCN3)cccc2c1	14.1% (inactive)
O=S(=O)(O)c1ccc2c(N=Nc3ccc(S(=O)(=O)O)c4ccccc34)c(O)c(S(=O)(=O)O)cc2c1	-9.86% (inactive)
CCOC(CN1CCN(CC(C)C(=O)c2ccccc2)CC1)c1ccccc1 (stereo not given)	1.41% (inactive)
Cn1nnc2c(C(N)=O)ncn2c1=O	-4.63% (inactive)
Nc1nc(-c2ccccc2)c(Br)c(=O)[nH]1	-0.177% (inactive)
CCn1cc(C(=O)O)c(=O)c2cnc(N3CCCC3)nc21	-0.363% (inactive)
O=C(Cn1ccnc1[N+](=O)[O-])NCc1ccccc1	-1.78% (inactive)
O=C(NCN1CCOCC1)c1cnccn1	-1.75% (inactive)
O=C(CN1CCNCC1)NC1CCCCC1	-3.24% (inactive)
CC(C)=CCC[C@@](C)(O)[C@H]1CC=C(C)CC1	1.39% (inactive)
Cc1c(NC(=O)c2cccnc2)c(=O)n(-c2ccccc2)n1C	-1.68% (inactive)
CN1C[C@@H]2C[C@H]1CN2c1cc2c(cc1F)c(=O)c(C(=O)O)cn2C1CC1	-1.05% (inactive)
CC1(C)Oc2ccc(C#N)cc2[C@@H](N2CCCC2=O)[C@@H]1O	0.645% (inactive)
